Test [1] deals with Acetylcholinesterase (Homo sapiens) (UniProt P22303). Description: Acetylcholinesterase (AChE) small molecule antagonists: colormetric cell-based qHTS assay (AID 1347395; calls by dose curve; note: nearly all actives have a fitted effect of over 30% in size; note: potency is the fitted concentration of half-maximal effect). Summed up:
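After overnight attachment at 37 C, SH-SY5Y cells get 30 min compound exposure; detection cocktail (acetylthiocholine, DTNB) then incubates 90 min at 37 C, and absorbance reflects AChE-generated thiocholine.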

The target is the same in test [2]. Description: Acetylcholinesterase (AChE) small molecule antagonists: enzyme-based qHTS assay (AID 1347397; calls by dose curve; note: nearly all actives have a fitted effect of over 55% in size; note: potency is the fitted concentration of half-maximal effect). To be noted: Potency: AChE enzyme activity inhibition. The gist of the method:
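Recombinant human AChE, dispensed at 50 mU/mL, was preincubated with Tox21 10K compounds or DMSO vehicle for 30 min at room temperature. DTNB plus acetylthiocholine was then added, and thiocholine was measured colorimetrically after a further 10 min.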

Test [3] has the same target. The test is described as follows: Acetylcholinesterase (AChE) small molecule antagonists: fluorescence cell-based qHTS assay (AID 1347398; calls by dose curve; note: nearly all actives have a fitted effect of over 50% in size; note: potency is the fitted concentration of half-maximal effect). The settings on record: Potency: AChE activity. The gist of the method:
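Human SH-SY5Y cells were plated overnight at 37 C, exposed to compound for 30 min at 37 C, 5% CO2, then given acetylthiocholine plus Thiolite Green for 40 min at room temperature; thiocholine fluorescence (Ex/Em 490/520 nm) reports endogenous AChE activity.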
A general note: Quantitative high-throughput screening tests each substance at several concentrations.

The target is the same in test [4]. Description: Acetylcholinesterase (AChE) small molecule antagonists: enzyme-based qHTS assay with human liver microsomes (AID 1347399; calls by dose curve; note: nearly all actives have a fitted effect of over 60% in size; note: potency is the fitted concentration of half-maximal effect). To be noted: Potency: qHTS inhibition. Summed up:
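Recombinant human AChE (50 mU/mL in the enzyme mix) and human liver microsomes (0.25 mg/mL final) were preincubated with compound and NADPH (0.25 mg/mL final) for 30 min at 37 C. Acetylthiocholine/DTNB was then added; thiocholine was read colorimetrically after 10 min at room temperature.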

For test [5], the target named is Cytochrome P450 2C19 (Homo sapiens) (UniProt P33261). Description: Cytochrome P450 Family 2 Subfamily C Member 19 (CYP2C19) small molecule antagonists: luciferase reporter qHTS assay (AID 1671197). Note: nearly all actives have a fitted effect of over 65% in size. Note: potency is the fitted concentration of half-maximal effect. Summed up:
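P450-Glo CYP2C19 system: enzyme-substrate mix with compound 10 min at room temperature, then NADPH regeneration solution, 1 h at 37C. Proluciferin-to-luciferin conversion detected by luminescence after 20 min with detection reagent; ketoconazole as positive control.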
(In a reporter assay the amount or activity of a reporter protein is the signal.)

Test [6] concerns the target Cytochrome P450 2C9 (Homo sapiens) (UniProt P11712). The test is described as follows: Cytochrome P450 Family 2 Subfamily C Member 9 (CYP2C9) small molecule antagonists: luciferase reporter qHTS assay (AID 1671198). Note: nearly all actives have a fitted effect of over 50% in size. Note: potency is the fitted concentration of half-maximal effect. Summed up: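 CYP2C9 activity was measured with a P450-Glo proluciferin substrate. Enzyme–substrate mix was held with compound for 10 min at room temperature, then NADPH regeneration solution was added for 1 h at 37C. Luciferin product was read as luminescence.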

Test [7] deals with Cytochrome P450 1A2 (Homo sapiens) (UniProt P05177). Description: Cytochrome P450 Family 1 Subfamily A Member 2 (CYP1A2) small molecule antagonists: luciferase reporter qHTS assay (AID 1671199). Note: nearly all actives have a fitted effect of over 50% in size. Note: potency is the fitted concentration of half-maximal effect. The gist of the method: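 Inhibition of CYP1A2 conversion of proluciferin to luciferin, detected by luminescence. Reaction run 1 h at room temperature with NADPH regeneration after brief compound preincubation.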
Cytochrome P450 1A2 (Homo sapiens), sequence (P05177 whole entry, looked up): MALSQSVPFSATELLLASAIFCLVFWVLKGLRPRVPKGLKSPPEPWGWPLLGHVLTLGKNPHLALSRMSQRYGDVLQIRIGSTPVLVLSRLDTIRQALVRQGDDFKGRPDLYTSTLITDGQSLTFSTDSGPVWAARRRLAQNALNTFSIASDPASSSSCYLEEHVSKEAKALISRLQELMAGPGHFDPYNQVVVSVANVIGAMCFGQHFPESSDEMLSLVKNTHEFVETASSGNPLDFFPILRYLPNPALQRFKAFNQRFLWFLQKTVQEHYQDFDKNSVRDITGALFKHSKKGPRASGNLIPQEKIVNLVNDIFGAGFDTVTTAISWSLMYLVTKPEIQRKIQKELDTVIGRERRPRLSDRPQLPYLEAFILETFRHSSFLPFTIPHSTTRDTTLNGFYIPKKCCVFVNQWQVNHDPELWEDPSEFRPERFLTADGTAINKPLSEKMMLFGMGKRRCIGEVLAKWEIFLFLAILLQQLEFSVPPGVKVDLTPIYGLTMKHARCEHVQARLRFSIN

The target in test [8] is Voltage-gated inwardly rectifying potassium channel KCNH2 (Homo sapiens) (UniProt Q12809). The test is described as follows: Human Ether-a-go-go-Related Gene (hERG) channel small molecule antagonists: fluorescence cell-based qHTS assay (AID 1671200).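 Note: hERG-expressing U2OS cells given a thallium stimulus after FluxOR II dye loading; series mostly up to about 77 µM; nearly all actives have a fitted effect of over 50% in size.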 The gist of the method: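 In this thallium-flux screen, overnight-cultured U2OS cells bearing the channel are dye-loaded in darkness for an hour, rested 10 min at room temperature, and then monitored kinetically at 480/540 nm for two minutes post-stimulus.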
Voltage-gated inwardly rectifying potassium channel KCNH2 (Homo sapiens), sequence (Q12809 whole entry, looked up): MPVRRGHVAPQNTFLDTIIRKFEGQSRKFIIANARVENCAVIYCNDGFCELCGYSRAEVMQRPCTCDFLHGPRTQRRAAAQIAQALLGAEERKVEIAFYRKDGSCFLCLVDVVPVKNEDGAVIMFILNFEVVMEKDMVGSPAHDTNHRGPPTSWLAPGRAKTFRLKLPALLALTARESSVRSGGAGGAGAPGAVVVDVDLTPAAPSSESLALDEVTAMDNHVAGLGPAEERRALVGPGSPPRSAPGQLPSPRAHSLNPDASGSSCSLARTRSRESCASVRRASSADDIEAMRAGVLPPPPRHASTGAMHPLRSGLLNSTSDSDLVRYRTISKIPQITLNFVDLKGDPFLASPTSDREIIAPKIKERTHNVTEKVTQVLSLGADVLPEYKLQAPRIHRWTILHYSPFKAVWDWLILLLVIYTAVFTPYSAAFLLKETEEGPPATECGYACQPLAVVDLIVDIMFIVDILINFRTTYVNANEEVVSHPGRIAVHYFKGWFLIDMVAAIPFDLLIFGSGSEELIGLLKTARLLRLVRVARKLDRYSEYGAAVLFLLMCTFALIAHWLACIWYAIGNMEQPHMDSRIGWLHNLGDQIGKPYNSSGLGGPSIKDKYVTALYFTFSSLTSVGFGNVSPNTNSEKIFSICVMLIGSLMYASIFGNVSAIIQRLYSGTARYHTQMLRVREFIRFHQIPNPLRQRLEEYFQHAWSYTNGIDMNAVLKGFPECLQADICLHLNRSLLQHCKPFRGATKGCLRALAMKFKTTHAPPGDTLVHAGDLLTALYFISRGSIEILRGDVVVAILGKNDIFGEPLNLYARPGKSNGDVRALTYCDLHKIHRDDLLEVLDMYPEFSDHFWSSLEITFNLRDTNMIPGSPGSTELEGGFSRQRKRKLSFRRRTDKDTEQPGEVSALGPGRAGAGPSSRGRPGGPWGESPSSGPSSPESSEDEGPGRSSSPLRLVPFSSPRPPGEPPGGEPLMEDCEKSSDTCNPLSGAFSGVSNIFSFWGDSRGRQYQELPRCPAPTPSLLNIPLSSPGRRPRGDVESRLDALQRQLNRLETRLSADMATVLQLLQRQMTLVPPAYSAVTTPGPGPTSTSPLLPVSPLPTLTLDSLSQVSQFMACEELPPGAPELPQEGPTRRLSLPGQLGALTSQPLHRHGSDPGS
In general terms: The hERG channel carries a current that helps repolarise heart muscle cells.

Test [9] has as its target Cytochrome P450 3A4 (Homo sapiens) (UniProt P08684). The test is described as follows: Cytochrome P450 Family 3 Subfamily A Member 4 (CYP3A4) small molecule antagonists: luciferase reporter qHTS assay (AID 1671201). Note: nearly all actives have a fitted effect of over 50% in size. Note: potency is the fitted concentration of half-maximal effect. Summed up:
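CYP3A4 activity was followed with a P450-Glo proluciferin substrate. Test compounds in DMSO were preincubated 10 min; NADPH regeneration then ran 1 h, and light output was read 20 min after detection reagent.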

The target of test [10] is Cytochrome P450 2D6 (Homo sapiens) (UniProt P10635). Description: Cytochrome P450 Family 2 Subfamily D Member 6 (CYP2D6) small molecule antagonists: luciferase reporter qHTS assay (AID 1671196). Note: nearly all actives have a fitted effect of over 50% in size. Note: potency is the fitted concentration of half-maximal effect. The gist of the method:
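P450-Glo format: CYP2D6 converts a proluciferin substrate to luciferin in an NADPH-driven reaction lasting 1 h at room temperature. Light output, proportional to CYP2D6 activity, reflects interference by test chemicals.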

Among the data in PubChem BioAssay (Tox21) are Potency values, retold here.

Values joined by “and” are separate entries in the source; they are usually repeats but may differ in a detail not shown here. Equal entries are not always repeated. Inconclusive results are not listed. Active and inactive are the calls of the source. Unless noted, calls come from the whole dose curve; as a rule, active = well fitted curve in the direction sought with a large enough effect in the repeat runs; inconclusive = weak or mixed curves; inactive = no such curve, though single readings can be large; an effect the other way counts as inactive or inconclusive.

Cytochrome P450 3A4 (Homo sapiens), sequence (P08684 whole entry, looked up): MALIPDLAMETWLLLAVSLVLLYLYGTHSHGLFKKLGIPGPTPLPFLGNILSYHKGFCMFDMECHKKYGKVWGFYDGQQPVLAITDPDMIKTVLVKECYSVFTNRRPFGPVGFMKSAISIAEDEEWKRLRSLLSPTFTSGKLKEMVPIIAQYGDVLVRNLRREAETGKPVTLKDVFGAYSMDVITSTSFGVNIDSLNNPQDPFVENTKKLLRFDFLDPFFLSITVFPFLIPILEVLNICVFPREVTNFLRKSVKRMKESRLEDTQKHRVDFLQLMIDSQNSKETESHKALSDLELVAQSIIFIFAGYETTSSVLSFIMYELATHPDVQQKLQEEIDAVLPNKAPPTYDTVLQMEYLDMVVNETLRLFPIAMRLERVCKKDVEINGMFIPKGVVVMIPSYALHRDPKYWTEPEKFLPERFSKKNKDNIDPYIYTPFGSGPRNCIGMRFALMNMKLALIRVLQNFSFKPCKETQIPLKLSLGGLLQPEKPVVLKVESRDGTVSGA
Cytochrome P450 2C9 (Homo sapiens), sequence (P11712 whole entry, looked up): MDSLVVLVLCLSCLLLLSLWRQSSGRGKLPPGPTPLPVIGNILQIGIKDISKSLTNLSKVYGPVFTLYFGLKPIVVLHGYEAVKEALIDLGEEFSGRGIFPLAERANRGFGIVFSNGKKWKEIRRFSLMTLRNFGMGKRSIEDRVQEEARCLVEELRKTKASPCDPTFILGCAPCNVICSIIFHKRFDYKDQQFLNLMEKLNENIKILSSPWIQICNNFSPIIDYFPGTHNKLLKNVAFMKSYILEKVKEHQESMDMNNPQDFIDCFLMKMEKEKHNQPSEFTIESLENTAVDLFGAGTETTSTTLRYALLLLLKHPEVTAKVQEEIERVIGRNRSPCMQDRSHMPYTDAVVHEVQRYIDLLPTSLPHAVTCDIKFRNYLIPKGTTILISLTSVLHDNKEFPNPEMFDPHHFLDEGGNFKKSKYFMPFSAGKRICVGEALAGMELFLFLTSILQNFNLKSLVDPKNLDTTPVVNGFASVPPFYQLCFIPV
Acetylcholinesterase (Homo sapiens), sequence (P22303 whole entry, looked up): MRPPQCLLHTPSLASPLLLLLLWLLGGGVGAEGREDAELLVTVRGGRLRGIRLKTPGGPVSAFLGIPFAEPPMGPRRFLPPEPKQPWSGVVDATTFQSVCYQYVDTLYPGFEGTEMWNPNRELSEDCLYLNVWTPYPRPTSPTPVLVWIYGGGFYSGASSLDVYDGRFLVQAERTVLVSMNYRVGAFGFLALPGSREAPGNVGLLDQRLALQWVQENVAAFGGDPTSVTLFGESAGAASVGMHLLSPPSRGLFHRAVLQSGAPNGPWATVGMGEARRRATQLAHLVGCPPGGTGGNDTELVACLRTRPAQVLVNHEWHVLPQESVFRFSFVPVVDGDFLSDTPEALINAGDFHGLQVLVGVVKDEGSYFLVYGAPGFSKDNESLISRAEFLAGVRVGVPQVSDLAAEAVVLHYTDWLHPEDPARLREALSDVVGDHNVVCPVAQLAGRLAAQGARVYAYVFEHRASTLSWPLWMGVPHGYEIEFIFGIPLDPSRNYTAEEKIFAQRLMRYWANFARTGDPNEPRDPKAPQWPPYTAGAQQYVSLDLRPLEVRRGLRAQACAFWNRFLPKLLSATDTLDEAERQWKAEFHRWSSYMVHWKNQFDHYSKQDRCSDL
Cytochrome P450 2C19 (Homo sapiens), sequence (P33261 whole entry, looked up): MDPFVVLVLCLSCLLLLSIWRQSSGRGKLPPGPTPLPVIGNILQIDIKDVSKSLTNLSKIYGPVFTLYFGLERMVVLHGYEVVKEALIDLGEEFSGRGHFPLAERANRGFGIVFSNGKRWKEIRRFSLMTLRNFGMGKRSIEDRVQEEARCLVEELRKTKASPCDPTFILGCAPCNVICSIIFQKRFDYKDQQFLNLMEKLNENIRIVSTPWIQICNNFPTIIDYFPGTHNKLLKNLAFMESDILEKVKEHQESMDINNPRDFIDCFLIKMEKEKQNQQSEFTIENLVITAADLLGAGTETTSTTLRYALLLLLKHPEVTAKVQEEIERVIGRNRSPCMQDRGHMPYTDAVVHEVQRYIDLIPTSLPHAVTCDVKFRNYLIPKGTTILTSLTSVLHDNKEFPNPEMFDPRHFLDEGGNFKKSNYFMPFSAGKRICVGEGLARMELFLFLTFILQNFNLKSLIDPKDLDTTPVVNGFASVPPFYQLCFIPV
Cytochrome P450 2D6 (Homo sapiens), sequence (P10635 whole entry, looked up): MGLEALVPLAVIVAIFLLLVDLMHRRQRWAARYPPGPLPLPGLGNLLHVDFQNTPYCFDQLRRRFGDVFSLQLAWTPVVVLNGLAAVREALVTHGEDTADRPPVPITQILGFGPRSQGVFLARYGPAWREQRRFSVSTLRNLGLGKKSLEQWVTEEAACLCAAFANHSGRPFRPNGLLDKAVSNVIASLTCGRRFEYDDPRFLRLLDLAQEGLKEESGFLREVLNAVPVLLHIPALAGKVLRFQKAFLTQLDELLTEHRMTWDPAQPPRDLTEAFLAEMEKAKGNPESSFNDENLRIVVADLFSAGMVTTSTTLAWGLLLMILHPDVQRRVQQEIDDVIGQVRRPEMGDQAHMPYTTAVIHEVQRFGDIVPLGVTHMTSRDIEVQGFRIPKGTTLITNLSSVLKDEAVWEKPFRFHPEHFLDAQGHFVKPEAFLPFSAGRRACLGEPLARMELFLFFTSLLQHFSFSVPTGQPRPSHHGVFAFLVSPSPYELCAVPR

As for `O=[N+]([O-])c1ccc(F)c([N+](=O)[O-])c1`, the Potency entry in test [1], in [2], in test [3], in [4], in test [5] and in test [7] was “inactive” each time. Moreover, the Potency entry in test [8] and in test [9] was “inactive” in each case. The Potency in test [6] is 32 µM (active).
With `COC(C)(C)CCC[C@H](C)C/C=C/C(C)=C/C(=O)OC(C)C`, the Potency result in test [1], in test [2], in test [3], in [4] and in test [8] was “inactive” in each case. The Potency in test [5] is 17.8 µM (active); in [6] it was 22.4 µM (active); in [7], 35.6 µM (active); in [9], 20 µM (active).
As for `C/C=C/C=O`, the Potency entry in test [1], in test [2], in test [3], in test [4], in test [10] and in test [8] was “inactive” in each case. In [9], the Potency entry was “inactive”. For the same compound, in test [5], the Potency was 34 µM (active).
For the compound `N#Cc1cc(I)c(O)c(I)c1`, the Potency entry in [1], in test [2], in test [3], in [4], in test [10] and in test [8] was “inactive” in each case. Further, the Potency entry in [9] is “inactive”. The Potency in test [6] is 22.4 µM (active).
For `O=C(CBr)Nc1ccc(Cl)cc1C(=O)c1ccccc1F`, the Potency result in test [1], in test [2], in [3], in test [4], in [10] and in [8] was “inactive” in each case. Also, the Potency entry in test [9] is “inactive”. For the same compound, the Potency in [5] is 1.95 µM (active); in [7], 13.8 µM (active).
In the case of `C[C@]12CC[C@H]3[C@@H](CCC4=CC(=O)CC[C@@H]43)[C@@H]1CC[C@@H]2OC(=O)CCC1CCCCC1`, the Potency entry in [1], in test [2], in test [3], in [4], in [10] and in test [9] was “inactive” each time. Further, in test [6], the Potency was 17.4 µM (active).
`COC(=O)C(Br)CBr` (stereo not given): the Potency result in [1], in [2], in test [3], in test [4], in test [10] and in [6] was “inactive” in each case. Also, the Potency entry in [8] and in [9] was “inactive” throughout. In addition, the Potency in test [7] was 35.6 µM (active).
On to `Nc1nc(N)nc(N)n1`, for which the Potency result in [1], in [2], in test [3], in test [4], in [10] and in [6] was “inactive” each time. Further, the Potency result in [8] and in test [9] was “inactive” throughout. For the same compound, in [7], the Potency is 31.8 µM (active).
For the compound `C=COC(C)=O`, the Potency result in test [1], in [2], in test [3], in [4], in test [5] and in test [6] was “inactive” in each case. Besides, the Potency result in test [8] and in test [9] was “inactive” in each case. For the same compound, the Potency in test [7] was 41.3 µM (active).
Regarding `BrCC(Br)C1CCC(Br)C(Br)C1` (stereo not given), the Potency entry in test [1], in test [2], in test [3], in [4] and in test [9] was “inactive” in each case. The Potency was 11.2 µM (active) in test [5] and 31.6 µM (active) in test [6].
Take `Brc1ccccc1`: the Potency result in test [1], in test [2], in test [3], in test [4], in test [10] and in test [6] was “inactive” in each case. The Potency result in test [8] and in [9] was “inactive” in each case.
With `O=C1c2ccccc2C(=O)C1C(=O)C(c1ccccc1)c1ccccc1`, the Potency entry in test [1], in test [2], in test [3], in test [4], in test [8] and in [9] was “inactive” in each case. The Potency is 21.9 µM (active) in test [5], 1.38 µM (active) in test [6] and 15.5 µM (active) in [7].
Turning to `C=CCC1([C@H](C)CCC)C(=O)NC(=O)NC1=O`, the Potency result in test [1], in test [2], in test [3], in [4], in [10] and in test [5] was “inactive” in each case. Besides, the Potency entry in test [7] and in test [8] was “inactive” throughout. For the same compound, in test [9], the Potency is 31.4 µM (active).
Consider `CCCCNP(N)(N)=S`, for which the Potency result in test [1], in test [2], in test [3], in test [4], in test [7] and in test [8] was “inactive” throughout. For the same compound, in test [9], the Potency entry is “inactive”. For the same compound, the values for the Potency in [5] and in test [6] were 50.2 µM (active) and 35.6 µM (active), respectively.
Consider `CCC(Br)(CC)C(=O)NC(N)=O`, for which the Potency entry in test [1], in test [2], in [3], in [4], in test [5] and in [6] was “inactive” each time. For the same compound, the Potency entry in test [7], in [8] and in test [9] was “inactive” in each case.
`CC1(C)[C@H](C=C(Cl)Cl)[C@@H]1C(=O)O[C@@H](C#N)c1cccc(Oc2ccccc2)c1`: the Potency result in [1], in test [2], in test [3], in test [4], in test [7] and in [8] was “inactive” in each case. In addition, the Potency result in test [9] is “inactive”. In addition, the Potency is 7.96 µM (active) in test [5] and 3.56 µM (active) in test [6].
Consider `CC(C)(CCl)C(=O)Cl`, for which the Potency result in test [1], in test [2], in test [3], in [4], in test [5] and in test [6] was “inactive” throughout. The Potency result in test [7], in test [8] and in test [9] was “inactive” in each case.
Take `O=[Se]=O`: the Potency result in test [1], in test [2], in [3], in test [4], in test [10] and in test [7] was “inactive” throughout. The Potency entry in test [8] and in [9] was “inactive” throughout.
Take `CC(=O)NC1CCSC1=O` (stereo not given): the Potency entry in test [1], in test [2], in test [3], in test [4], in test [10] and in test [5] was “inactive” in each case. Besides, the Potency entry in test [7], in [8] and in [9] was “inactive” throughout.
As to `CC(C)O.CC(C)O.OCCN(CCO)CCO.OCCN(CCO)CCO.[Ti]`, the Potency entry in test [1], in [2], in test [3], in [4], in [10] and in test [5] was “inactive” in each case. The Potency result in test [7], in test [8] and in test [9] was “inactive” each time.
With `C(=NC1CCCCC1)=NC1CCCCC1`, the Potency entry in test [1], in test [2], in [3], in test [4], in [6] and in test [7] was “inactive” each time. For the same compound, the Potency result in test [8] and in test [9] was “inactive” each time. The Potency in test [10] was 63.3 µM (active).
For `N#CCc1ccccc1`, the Potency result in [1], in test [2], in test [3], in [4], in test [5] and in test [6] was “inactive” in each case. Further, the Potency entry in test [8] and in test [9] was “inactive” each time.
As for `O=C(CBr)c1ccccc1`, the Potency entry in test [1], in [2], in [3], in test [4], in test [8] and in test [9] was “inactive” in each case. Also, the values for the Potency in test [10], in test [5] and in [7] were 2.53 µM (active), 56.7 µM (active) and 63.7 µM (active), respectively.
For the compound `CC[C@H]1C[C@H]2[C@@H]3CCC4=CC(=O)CC[C@@H]4[C@H]3CC[C@]2(C)[C@H]1O`, the Potency result in test [1], in [2], in test [3], in test [4], in test [10] and in [7] was “inactive” each time. Also, the Potency entry in test [8] and in test [9] was “inactive” each time.
`CCOP(=S)(OCC)Oc1nc(Cl)c(Cl)cc1Cl`: the Potency in test [1] was 35.7 µM (active) and 35.6 µM (active); in test [2] it was 79.9 µM (active); in test [3] it was 35.7 µM (active) and 35.6 µM (active); in test [4], 56.6 nM (active) and 894 nM (active); in test [5], 2.25 µM (active) and 5.03 µM (active); in [6], 7.99 µM (active) and 10 µM (active). Further, the Potency is 2.53 µM (active) and 3.56 µM (active) in test [7]; 1.13 µM (active) and 2 µM (active) in test [9]. Also, in test [8], the Potency entry was “inactive”.
